# Experimental data reported in PubChem BioAssay (NCI).
# This is part of a sample that, as a whole, favours compounds with a hit. Of some 79,000 tested, about 15% had one in any assay. Unmarked numbers belong to inactive results. Cut-off read from the data, not from the text of the source: active = growth inhibition above about 70%; inactive = the rest.
# Test: NCI Yeast Anticancer Drug Screen. Data for the bub3 strain (AID 167)
# Conditions: S. cerevisiae bub3 mutant strain, at 50.0 µM, stronger effect = higher value
# How it was run: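 Steps: expose the mutant yeast strain to compound; grow alongside vehicle-treated cultures; measure growth; express inhibition against the vehicle cultures.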
row,Compound,growth inhibition [%]
1,Cc1cc(Cl)ccc1NC(=O)NC(C)(C)COC(=O)Nc1cccc(Cl)c1,16.1
2,COc1cc(/C=C\C(=O)c2cccc([N+](=O)[O-])c2)cc(OC)c1OC,29.1
3,Cc1ccc(NC(=O)c2ccc(Cl)cc2)cc1,0
4,CCCCCCCCCC(=O)OCC1OC(n2cc(F)c(=O)[nH]c2=O)C(N)C(OC(=O)CCCCCCCCC)C1O (centres undefined),8.85
5,O=S1(=O)CCC(Br)c2ccccc21 (centres undefined),8.6
6,O=C(O)Cn1cc(I)c(=O)c(I)c1,-10.3
7,CC(Nc1ncccn1)Nc1ncccn1,-1.95
8,COc1cc(/C=C\c2ccc(SC)cc2)cc(OC)c1OC,16.8
9,COc1ccc(C2=NOC3COC4C=CC=CC4OCC23)cc1 (centres undefined),-19.4
10,CC1CCC2(C)OC1OC2CN (centres undefined),0.3
11,c1ccc(-c2nsc3ccccc23)cc1,-14.8
12,Fc1ccc(-c2ccc(Br)cc2)cc1,17
13,BrCc1cccc2cccc(CBr)c12,9.05
14,CCc1cccc(CC)c1NC(=S)NN,24.2
15,COc1ccc(C(C)(C)C#N)cc1,-10.6
16,O=c1c(-c2ccccc2)coc2ccccc12,-14.3
17,NCCc1ccc(O)c(O)c1,-1.45
18,CCOC1=NC(C)C(C)N1 (centres undefined),6.25
19,COC(=O)C1(CC(=O)CC(=O)CC2(C(=O)OC)NC(=S)NC(=O)C2C#N)NC(=S)NC(=O)C1C#N (centres undefined),5.55
